Results on 45 molecules are retold here after PubChem BioAssay AID504332 (National Center for Advancing Translational Sciences (NCATS), 2011).

Structures are written as SMILES. The whole screen tested about 350,000 compounds, of which about 31,000 (8.9%) were called active. A call without a number means that no potency is given here. Not shown: some 15% with an inconclusive outcome. The sample as a whole holds a higher share of actives than the screen did. A number with no mark means an inactive call. The call rests on the fitted dose curve; in most records, active means well fitted inhibition curve with a large enough effect; inconclusive means small, poorly fitted or top-dose-only effect; inactive means no such curve, though single readings can be large or run the other way.
Potency means the concentration at half of the fitted maximal effect.

Sequence of Histone-lysine N-methyltransferase EHMT2 (Homo sapiens) (Q96KQ7 913-1193 limits assumed): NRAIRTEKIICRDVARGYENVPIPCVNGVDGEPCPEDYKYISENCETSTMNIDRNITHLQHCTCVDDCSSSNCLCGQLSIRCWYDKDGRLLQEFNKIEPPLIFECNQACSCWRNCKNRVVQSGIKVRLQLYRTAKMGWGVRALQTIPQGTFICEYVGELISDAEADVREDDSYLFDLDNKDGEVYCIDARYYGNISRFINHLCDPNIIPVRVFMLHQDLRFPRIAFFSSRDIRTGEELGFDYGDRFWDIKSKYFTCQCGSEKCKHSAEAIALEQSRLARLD

The assay has as its target Histone-lysine N-methyltransferase EHMT2 (Homo sapiens) (UniProt Q96KQ7). Description: qHTS Assay for Inhibitors of Histone Lysine Methyltransferase G9a. Further: nearly all actives have a fitted effect of over 75% in size. The following applies: G9a H3K9 monomethylation, AlphaScreen, 2 h; series mostly up to 102 µM. From the text:
Methylated lysines, on the N-terminal tails of histone proteins serve as epigenetic markers to recruit factors that can then modify local chromatin structure to lead to functional consequences. G9a and other members of the SUV39 family of the SET domain-containing superfamily of histone lysine methyltransferases (HMT) have been identified to specifically methylate Lys9 of histone H3 (H3K9). G9a catalyzes the mono- and di-methylation of H3K9 in mammalian euchromatic regions, where the resulting H3K9me2 is indicative of transcriptional repression. […] The inhibition of G9a will result in transcriptional activation and work synergistically with DNA methyltransferase and histone deacetylase inhibitors, to kill cancer cells. This qHTS assay for identification of G9a inhibitors is a chemiluminescence based AlphaScreen (PerkinElmer). Methylation of biotinylated-histone peptide is measured through specific antibody-based detection, in conjunction with streptavidin-coated donor and anti-IgG antibody-coated acceptor beads. The method is particularly well suited for detection of inhibitors acting by the desired histone peptide competitive mechanism and is applicable to testing other HMTs. Although AlphaScreen has significant advantages with its utility in a variety of epigenetic target assays, the primary screening data provided in this deposition should be used with caution due to the prevalence of screening artifacts. An AlphaScreen counterscreen is highly recommended to be run against any putative actives to eliminate non specific artifacts. Alternatively, one can use other AlphaScreen assays in PubChem to filter out promiscuous hits. Quinn et al. A chemiluminescence-based method for identification of histone lysine methyltransferase inhibitors. Mol Biosyst 6(5): 782-8. 2010. PMID: 20567762 [2] Baell,Holloway. New substructure filters for removal of pan assay interference compounds (PAINS) from screening libraries and for their exclusion in bioassays. J Med Chem. 53(7):2719-40. 2010. PMID: 20131845 NIH Molecular Libraries Probe Production Network [MLPCN] NIH Chemical Genomics Center [NCGC] Structural Genomics Consortium (SGC) NIH Grant: 5U54 MH084681-02
To each well of a 1,536w plate, 2ul of HMT enzyme (final 20nM) were added, using a nanoliter dispenser. The G9a- and GLP-inhibitor BIX-01294 (CID: 25150857) are used as an intraplate control, with a 16-point titration in duplicate. A Kalypsys pin-tool transferred 23nl of library compound solution in DMSO to each well. Following a 15 min incubation of enzyme with compounds at room temperature, 1ul mixture of b-H3K9 peptide substrate (final 500nM) and SAM cofactor (final 20uM) were added. Reactions were allowed to proceed at room temperature for 2 hours. Methylated b-H3K9 peptide product was detected with 0.5 ug/mL rabbit polyclonal anti-monomethyl histone H3K9 antibody (Abcam Inc., Cambridge, MA) and 20 ug/mL each streptavidin-coated donor and anti-rabbit IgG acceptor AlphaScreen beads. Antibody and beads were added in a 1ul dispense, for a final volume of 4ul, and plates were incubated, protected from the light, for 10 min at room temperature. Microplates were then read on an EnVision multilabel plate reader using the 1,536 plate HTS AlphaScreen aperture (excitation time 80 ms, measurement time 240 ms).
Background: In qHTS, concentration-response curves come from the screen itself.
`O=C(Cc1ccccc1)N1CCN(C2CCCCCC2)CC1`: the Potency was 31.6 µM (active). Take `c1ccc2sc(N3CCNCC3)nc2c1`: the activity, negative = inhibition entry was “inactive”.

With `O=C(c1cc(-c2ccncc2)nc2ccccc12)N1CCC2(CC1)OCCO2`, the activity, negative = inhibition was -0.255% [at 59 µM]. Turning to `C[C@@]1([C@@H](NP(=O)(c2ccccc2)c2ccccc2)c2ccccc2)C[C@H]1CCO`, the activity, negative = inhibition result is “inactive”.

`CCN1C[C@@]2(COC)CC[C@H](OC)[C@]34[C@@H]1[C@]1(OCO[C@@]15C[C@@H](OC)C1C[C@H]3[C@H]5[C@@H]1OC)[C@H](O)[C@@H]24`: the activity, negative = inhibition is 26.9% [at 21.5 µM]. Still for that read-out and setting: under `C[C@]12CC[C@H](O)C[C@H]1CC[C@@H]1C2CC[C@]2(C)[C@@H](C3=CC(=O)OC3)[C@@H](O)C[C@]12O` (stereo not given in full) stands -8.99% [at 2.33 µM]; under `Cc1ccc(-c2nc3ccccc3c(=O)n2-c2ccc(Br)cn2)cc1`, “inactive”; under `C[C@]12CC[C@@H]3c4ccc(O)cc4C[C@@H](CCCCCCCCCS(=O)CCCC(F)(F)C(F)(F)F)C3[C@@H]1CC[C@@H]2O` (stereo not given in full), “inactive”. Regarding `O=C1NC(=O)C(C/C=C/c2ccccc2)C(=O)N1`, the Potency is 25.1 µM (active). In the case of `CCOP(=O)(OCC)C(NC(=O)c1ccc(OC)cc1)C(Cl)(Cl)Cl` (stereo not given), the activity, negative = inhibition result is “inactive”.

As for `NC(=O)Cn1cc(C(=O)c2ccccc2F)c2ccccc21`, the activity, negative = inhibition entry was “inactive”. In the case of `Cn1c(C(=O)N2CCC(C(=O)N3CCC4(CC3)OCCO4)CC2)cc2sccc21`, the activity, negative = inhibition result was “inactive”.

As for `O=C(O)C1C2CCC(O2)C1C(=O)O` (stereo not given), the activity, negative = inhibition is 48.4% [at 12.7 µM]. As for `Cc1ccc2c(c1)C1CN(C)CCC1N2C(=O)Cn1nnc(-c2ccccc2F)n1` (stereo not given), the activity, negative = inhibition result was “inactive”. For the molecule `O=C(c1cc(S(=O)(=O)N2CCOCC2)ccc1F)N1CCC2(CC1)OCCO2`, the activity, negative = inhibition is -11% [at 12.7 µM]. As to `Fc1cccc(F)c1CN1CCN(Cc2c(F)cccc2F)CC1`, the activity, negative = inhibition result is “inactive”. For the molecule `CC(C)N(CC#CCC1(O)c2ccccc2-c2ccccc21)C(C)C`, the activity, negative = inhibition result is “inactive”.

With `O=C1NC(=O)N(CCc2ccc(F)cc2)C(=O)/C1=C/C=C/c1ccccc1`, the Potency was 70.8 µM (active). In the case of `CC(=O)c1ccc(-c2ccc(Cn3c(C)nc4cc(N)c(C)nc43)cc2)cc1`, the Potency is 15.8 µM (active). With `CCc1cccc2c(C#N)cn(CC(=O)N3CCOCC3)c12`, the activity, negative = inhibition was 15.5% [at 12.7 µM]. Take `CC1C2Cn3c(nc4ccccc43)C1N(C)O2` (stereo not given): the activity, negative = inhibition is 11.2% [at 12.7 µM]. Regarding `O=C1NC(=O)N(c2ccccc2)C(=O)/C1=C/c1ccc([N+](=O)[O-])s1`, the Potency is 8.91 µM (active). Consider `CCCCCCCCc1[se]c2ccccc2c1Br`, for which the activity, negative = inhibition result was “inactive”. With `CCOC(=O)c1ncn2c1[C@@H]1CCCN1C(=O)c1cc(OC)ccc1-2`, the activity, negative = inhibition result is “inactive”. Consider `CNC(=O)Nc1ccc(C(O)(C(=O)OC)C(F)(F)F)cc1` (stereo not given), for which the activity, negative = inhibition result is “inactive”. The same measure, in the same setting: under `COc1ccc(C2N3CC(C)(C)CN23)cc1` (stereo not given) stands “inactive”; under `O=C1/C(=C\c2ccc3c(c2)OCO3)N2CCC1CC2`, “inactive”; under `CCC1(C)CC(=O)NC1=O` (stereo not given), 28.2% [at 12.7 µM].

Consider `O=C(COC(=O)Cc1ccccc1)Nc1ccc(F)cc1`, for which the activity, negative = inhibition entry is “inactive”. The same measure, in the same setting: the entry for `COc1ccccc1OC(=O)c1ccc(C)c(S(=O)(=O)N2CCOCC2)c1` is “inactive”. On to `CSc1ccc(C(=O)C2CCCN(Cc3ccn[nH]3)C2)cc1` (stereo not given), for which the activity, negative = inhibition result was “inactive”. For `c1cncc(CNC2=NCCC2)c1`, the activity, negative = inhibition result was “inactive”.

With `O=C1NC(=O)N(Cc2ccco2)C(=O)/C1=C\c1ccc(-c2ccc(F)cc2)o1`, the Potency is 12.6 µM (active). For `COc1ccc(C(=O)CC2C(=O)N(C)C(=O)N(C)C2=O)cc1`, the Potency was 2.24 µM (active).

As to `CN(C)C(=O)Oc1cc(=O)n2c3c(cccc13)CCC2`, the activity, negative = inhibition result is “inactive”. Consider `Cc1ccc(-n2c(-c3ccc([N+](=O)[O-])cc3)nc3ccccc3c2=O)cc1`, for which the activity, negative = inhibition result was “inactive”. Consider `COc1ccc(S(=O)(=O)NCc2ccc(C(=O)N3CCC4(CC3)OCCO4)cc2)cc1`, for which the activity, negative = inhibition entry was “inactive”. In the case of `O=[N+]([O-])c1ccc(C2C3C(c4ccccc4)=NC4(CCCCC4)N32)cc1` (stereo not given), the activity, negative = inhibition entry was “inactive”. On to `COc1ccc(CNCCc2ccc3c(c2)OCO3)c(OC)c1OC`, for which the Potency was 8.91 µM (active). Turning to `O=c1c2ccccc2nc(/C=C/c2ccc(F)cc2)n1-c1ccccc1O`, the activity, negative = inhibition entry was “inactive”. Consider `c1ccc2c(c1)[I+]c1ccccc1-2`, for which the activity, negative = inhibition is -19.1% [at 12.7 µM]. For `COCc1cc(OC(=O)N(C)C)nc(-c2ccc(C)c(Cl)c2)n1`, the activity, negative = inhibition entry was “inactive”. `CCOC(=O)c1c(N)n(CCN2CCOCC2)c2nc3ccccc3nc12`: the activity, negative = inhibition entry was “inactive”.

For the molecule `CC(Cc1ccccc1)NCCC(c1ccccc1)c1ccccc1` (stereo not given), the activity, negative = inhibition entry was “inactive”. With `N=c1ccccn1Cc1ccccc1`, the activity, negative = inhibition result was “inactive”.
